Screening data deposited in PubChem BioAssay by National Center for Advancing Translational Sciences (NCATS).
FMDV antiviral = High Throughput Screening for Foot and Mouth Disease Virus Antivirals | FMDV antiviral cell-based qHTS | hit rate 1.2% among 410,000 | Potency, µM (titrated, usually from 57.9 µM), for the others: top-dose activity change, negative = inhibition, actives largely listed as inhibitors; calls by dose curve; tested in HEK293T cells; further: read-out not given here; potency means the concentration at half of the fitted maximal effect; nearly all actives have a fitted effect of over 45% in size
AmpC no deterg = qHTS Inhibitors of AmpC Beta-Lactamase (assay without detergent). P00811. AmpC nitrocefin hydrolysis, absorbance 480 nm, 0.0001% Triton. Potency, µM (doses to about 57.1 µM), without a hit: top-dose activity change, negative = inhibition, actives largely listed as inhibitors. hit rate 0.52% among 330,000. AID 485341, 2010;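 further: potency means the concentration at half of the fitted maximal effect; plate controls were no compound for no effect and no enzyme for full effect; nearly all actives have a fitted effect of over 20% in size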
Target sequence (P00811 whole entry, looked up): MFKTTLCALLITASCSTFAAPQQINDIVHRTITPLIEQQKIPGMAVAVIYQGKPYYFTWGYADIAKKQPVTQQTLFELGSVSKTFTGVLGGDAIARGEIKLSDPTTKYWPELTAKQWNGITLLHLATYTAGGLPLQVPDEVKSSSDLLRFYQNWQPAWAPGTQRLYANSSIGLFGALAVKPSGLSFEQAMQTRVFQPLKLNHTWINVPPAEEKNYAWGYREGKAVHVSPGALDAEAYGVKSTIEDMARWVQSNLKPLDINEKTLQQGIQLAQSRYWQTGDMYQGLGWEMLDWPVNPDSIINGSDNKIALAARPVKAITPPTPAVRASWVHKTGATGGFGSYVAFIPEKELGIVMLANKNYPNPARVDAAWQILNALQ
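AmpC (5.3 nM in the dispensed reagent) in 20 mM phosphate pH 7.0 with 0.01% (detergent screen) or 0.0001% Triton X-100 was preincubated with compounds for 15 min at room temperature. Nitrocefin was then added from an 800 uM solution, and hydrolysis was followed at 480 nm.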
HCMV antiviral = qHTS Assay for inhibitors of the human cytomegalovirus (HCMV) | HFF cells, HCMV-luciferase reporter, 72 h; stronger effect = lower value | activity change, negative = inhibition, % at 57.5 µM | hit rate 4.5% among 410,000; in the data active means activity change below about -60%; inconclusive means no clear call, values can overlap the other calls; inactive means above about -39%
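Compounds were evaluated in HFFs infected with an HCMV luciferase reporter virus (MOI 1 PFU/cell). Luciferase in lysates collected 72 h post infection served as the replication measure.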
HCV inhibitor = qHTS Assay for Inhibitors of Hepatitis C Virus (HCV); Huh7.5.1 HCVcc-Cre infection, luciferase reporter, 44 h; Potency, µM (highest dose often 41.8 µM), inactives show at the top dose activity change, negative = inhibition, hits mostly inhibitors; hit rate 3.4% among 340,000; AID 651820, 2012; further: potency means the concentration at half of the fitted maximal effect
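Cells (1,000/well) were plated 4 h before compound, then infected with HCVcc-Cre virus (~0.5 moi). After 44 h further culture, infection was read as luciferase luminescence following a 15 min substrate incubation at room temperature.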
AmpC inh detg = qHTS Inhibitors of AmpC Beta-Lactamase (assay with detergent) | P00811 | AmpC hydrolysis of nitrocefin, absorbance 480 nm, 0.01% Triton | Potency, µM (top dose mostly 114 µM), without a hit: at the top dose activity change, negative = inhibition, hits mostly inhibitors | hit rate 0.041% among 370,000;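 further: potency means the concentration at half of the fitted maximal effect; 0% = no-compound wells and -100% = no-enzyme wells; nearly all actives have a fitted effect of over 25% in size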
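AmpC (5.3 nM in the dispensed reagent) in 20 mM phosphate pH 7.0 with 0.01% (detergent screen) or 0.0001% Triton X-100 was preincubated with compounds for 15 min at room temperature. Nitrocefin was then added from an 800 uM solution, and hydrolysis was followed at 480 nm.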
* marks the source's active call; other numbers are inactive results; ? = inconclusive; . = not tested or not shown; ! = a repeat was not active; [ ] = remark or other dose. Compounds with a hit are over-represented: about 7.3% of the library has one in this group of screens. Unless noted, the call rests on the fitted dose curve; in most records, active means well fitted curve in the direction sought with a large enough effect; inconclusive means small, poorly fitted or top-dose-only effect, or another doubt; inactive means no such curve, though single readings can be large; an effect the other way counts as inactive or inconclusive. Unless noted, on the % scale 0 is the no-effect control and ±100 the full control effect.

SMILES	FMDV antiviral	AmpC no deterg	HCMV antiviral	HCV inhibitor	AmpC inh detg
Nc1ccc(-c2nc3ccc(C(=O)O)cc3s2)cc1	?	-18%	-85*	13%	-10%
CSc1ccc(C(=O)C2CCCN(C(=O)c3nn(C)c(=O)c4ccccc34)C2)cc1 (stereo not drawn)	?	-7%	-25	13µM*	?
COc1ccccc1NC(=O)N1CCN(c2cc(-c3ccccc3)nc3ncnn23)CC1	32µM*	5%	-95*	10µM*	-8%
O=C(c1cc(C(F)(F)F)cc(C(F)(F)F)c1)N1CCC[C@@]2(CCN(c3ccncc3)C2)C1	-9%	.	.	.	.
O=S(=O)(O)c1cccc2c(N=Nc3ccc(O)c4ncccc34)cccc12	?	-47%	.	?	-12%
CC(=O)N(CCC(Cc1ccccc1)c1ccco1)Cc1ccco1 (stereo not drawn)	?	43%	25	11µM*	-2%
COC(=O)c1ccc2c(=O)n(Cc3ccco3)c(SCC(=O)Nc3ccccc3Cl)nc2c1	9%	-11%	-2	?	-13%
COc1cc(OC)cc(C(=O)NC(C(=O)Nc2ccc3c(c2)CCC3)C(C)C)c1 (stereo not drawn)	7%	-14%	26	?	7%
CCN(CC)S(=O)(=O)c1cc(C(=O)Nc2ccncc2)ccc1Cl	.	-42%	-87*	?	1%
CC1(c2ccc(Cl)cc2)CC(C)(C)N(C(=O)c2ccccc2)c2ccccc21 (stereo not drawn)	?	.	-83*	.	-1%
CCCCCCN1C[C@H](n2cc(COC(=O)c3ccccc3)nn2)[C@@H](O)C[C@@H]1c1ccccc1	0%	.	-15	.	.
CCOC(=O)N(C)c1c(CC)nc2c(OCc3ccccc3C)cccn12	-18%	.	-5	.	.
COc1ccc2c3c(cccc13)C(=O)CC2	-11%	-17%	-71*	-9%	0%
O=C(Nc1ccc(Cl)cc1)c1csc(COCCO)n1	9%	.	4	.	.
COc1ccccc1N1CCN(C(=O)C2CCCN(S(=O)(=O)c3ccc4c(c3)CCCN4C(C)=O)C2)CC1 (stereo not drawn)	28µM*	214%	-89*!	10µM*	5%
O=C(CCl)N1N=C(c2ccco2)CC1c1cccs1 (stereo not drawn)	?	-20%	.	?	-9%
CCCCCC(/C=N/Nc1ccc(S(=O)(=O)N2CCOCC2)cc1[N+](=O)[O-])=C\c1ccccc1	-17%	-13%	-96*	0%	4%
COc1ccc(OC)c(S(=O)(=O)N2CCN(c3ccccc3)CC2)c1	5%	-8%	-14	18%	?
O=C(c1ccc(S(=O)(=O)Nc2ccccc2F)cc1)N1CCN(c2ccccn2)CC1	?	-15%	-26	4.5µM*	.
O=C(Nc1ccc(Cl)cc1Cl)c1ccc2c(=O)n3c(nc2c1)CCC3	-1%	55%	37	-21%	-9%
CCCCOc1ccc(C(=O)N2CCCC2)cc1	24%	5%	110	1%	7%
CCOC(=O)c1sc(NC(=O)c2cc(-c3ccccc3C)nc3ccccc23)c(C#N)c1C	?	-42%	-105*	7.1µM*	1%
Cc1ccnc(NC(=O)c2cccc(OC(F)F)c2)n1	35%	-38%	-30	17%	?
O=C(NCC1OCCc2ccccc21)c1ccc(NC(=O)c2ccccc2Cl)cc1 (stereo not drawn)	14µM*	-18%	?	?	4%
Fc1ccc(NC(=S)Nc2cccc3ccccc23)cc1F	6%	-32%	-71*	?	-4%
SMILES	FMDV antiviral	AmpC no deterg	HCMV antiviral	HCV inhibitor	AmpC inh detg
COc1ccc(C(=O)Nc2ccc(-c3ccc(C)o3)cc2)cc1S(=O)(=O)N1CCOCC1	10µM*	53%	-96*	2.5µM*	6%
O=C(NCCCN1CCOCC1)c1ccc(CSc2ccc(Cl)cc2)cc1	-14%	216%	-70*	?	-4%
CCCn1nc([N+](=O)[O-])c(C(C#N)c2nc3ccccc3o2)c(Cl)c1=O (stereo not drawn)	0%	-43%	-15	-7%	0%
COCOCCn1cc(CN2CCS(=O)(=O)N(Cc3ccc(-c4ccc(F)cc4)cc3)C(C(C)C)C2=O)nn1 (stereo not drawn)	?	.	-9	.	.
CCc1ccc(CNC(=O)Cn2ccc3cc(S(=O)(=O)N4CCCCCC4)ccc32)cc1	-12%	.	4	.	8%
O=C(Nc1ccc(N2CCCC2)c(Cl)c1)c1cccnc1	24%	84%	10	?	?
Cc1cc(Br)c(NC(=O)CN(C)CCOc2ccccc2)c(Br)c1	-5%	54%	-26	?	-4%
COc1ccc(OC)c(NC(=O)C2CCN(c3cc(-c4ccccc4)nc4ncnn34)CC2)c1	-10%	-14%	?	14µM*	-9%
Cc1cccc(C(=O)Nc2ccc3ccccc3c2)c1	25%	-32%	-102*	?	3%
COc1cc(CN2CC(=O)N(c3cccc(Cl)c3C)C2=S)cc(OC)c1OC	?	44%	-63*	-20%	-6%
CCc1ccc(NC(=O)c2ccc(F)c(S(=O)(=O)NCCc3ccc(OC)c(OC)c3)c2)cc1	?	.	-83*	.	5%
COc1ccc(NS(=O)(=O)c2ccc(N3CCCCC3)c(N)c2)cc1	-8%	-21%	?	2.8µM*	3%
Cc1cccc(C)c1OCC(=O)Nc1cccc(S(=O)(=O)N2CCCC2)c1	-12%	-34%	-24	8.9µM*	?
Cc1cccc(C)c1N1C(=O)c2ccccc2NC(=O)C1C(=O)NCCc1ccccc1 (stereo not drawn)	-20%	.	-12	.	.
COc1ccc(Cl)cc1NC(=O)C(C)OC(=O)c1ccc(NS(=O)(=O)c2ccc3[nH]c(=O)[nH]c3c2)cc1 (stereo not drawn)	-2%	3.5µM*	3	-27%	-9%
Cc1cccc(CS(=O)(=O)c2ncc(Cl)c(C(=O)NCc3ccc4c(c3)OCO4)n2)c1	32µM*	-20%	-78*	1%	?
Cc1ccc(S(=O)(=O)c2nc(-c3ccccc3)oc2NCc2cccnc2)cc1	23%	46%	2	11µM*	?
COc1ccc(C(=O)NCc2nnc(SCC(=O)NCCc3ccccc3)o2)cc1	8%	-3%	4	7%	0%
O=S(=O)(c1ccc2c(c1)CCN2)N1CCOCC1	-20%	-12%	5	4%	1%
CC(C)c1ccc(Nc2ncc3c(n2)CCN(C(=O)Nc2ccc(F)c(Cl)c2)C3)cc1	?	.	-75*	.	.
CN(C)CCNc1ncnc2c1sc1nc(N3CCCC3)c3c(c12)CC(C)(C)OC3	?	154%	?	13µM*	4%
O=C([C@H]1[C@H](CO)[C@H]2Cn3c(cccc3=O)[C@@H]1N2C(=O)c1ccc(F)cc1)N1CCCCC1	.	.	14	.	.
COc1cc(=O)n2c(c1C(=O)N(C)Cc1ccsc1)CCN(Cc1c(C)nn(C)c1Cl)CC2	0%	.	.	.	.
Fc1ccc(NC(=S)Nc2cccc3ccccc23)cc1	0%	-25%	6	-24%	?
COc1ccc2c([N+](=O)[O-])c(-c3ccccc3)[nH]c2c1	.	.	-20	.	.
